# Tested on: Escherichia coli Nissle 1917
# Assay: DuctApe activity index of respiration/growth curve (0 no growth to 9 maximum) (index 0-9); higher = more growth / nutrient utilisation, active = 3 or more; extreme values may be limits of the assay
# Conditions: nutrient role: sole nitrogen source (pyruvate carbon); incubation: 48 h, 37 °C
# 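Further: biolog PM4 phosphorus and sulfur plates, tetrazolium violet dye reduction read in the OmniLog every 15 min, kinetic curves scored by DuctApe, each plate run in triplicate.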
row,SMILES,DuctApe activity index
1,Nc1nc2c(ncn2[C@@H]2O[C@H](CO)[C@@H](O)[C@H]2O)c(=O)[nH]1 [Guanosine],0.333 (inactive)
2,NCC(=O)N[C@@H](CCC(N)=O)C(=O)O,8.67 (active)
3,O=c1[nH]c(=O)c2nc[nH]c2[nH]1 [Xanthine],4 (active)
4,O=c1cc[nH]c(=O)[nH]1 [Uracil],0 (inactive)
5,Nc1[nH]cnc2ncnc1-2 [Adenine],6.67 (active)
6,Nc1cc[nH]c(=O)n1 [Cytosine],7 (active)
7,CSCC[C@H](N)C(=O)N[C@@H](C)C(=O)O,7 (active)
8,NCCCCN=C(N)N [Agmatine],0 (inactive)
9,CCCCN [N-Butylamine],0 (inactive)

# Same assay, conditions: nutrient role: sole phosphorus source (pyruvate carbon); incubation: 48 h, 37 °C
row,SMILES,DuctApe activity index
1,O=P(O)(O)OC[C@H]1OC(O)[C@@H](O)[C@@H](O)[C@@H]1O (stereo partly drawn) [D-Mannose-6-Phosphate],8.33 (active)
2,Nc1nc2c(ncn2[C@@H]2O[C@H](CO)[C@@H](OP(=O)(O)O)[C@H]2O)c(=O)[nH]1 [Guanosine 3`-Monophosphate],9 (active)
3,N[C@H](COP(=O)(O)O)C(=O)O [O-Phospho-D-Serine],8.67 (active)
4,N[C@@H](Cc1ccc(OP(=O)(O)O)cc1)C(=O)O [O-Phospho-L-Tyrosine],8.67 (active)
5,C[C@@H](OP(=O)(O)O)[C@H](N)C(=O)O [O-Phospho-L-Threonine],8.67 (active)
6,O=P(O)(O)OP(=O)(O)O [Pyrophosphate],9 (active)
7,O=c1ccn([C@@H]2O[C@H](CO)[C@@H](OP(=O)(O)O)[C@H]2O)c(=O)[nH]1 [Uridine 3`-Monophosphate],8.67 (active)

# Same assay, conditions: nutrient role: sole sulfur source (pyruvate carbon); incubation: 48 h, 37 °C
row,SMILES,DuctApe activity index
1,CC(=O)N[C@@H](CS)C(=O)O [N-Acetyl-L-Cysteine],0.333 (inactive)
2,CSCC[C@@H](N)C(=O)O [D-Methionine],6.33 (active)
3,OC[C@H]1O[C@@H](S)[C@H](O)[C@@H](O)[C@@H]1O [1-Thio-b-D-Glucose],2.67 (inactive)
4,N[C@H](CS)C(=O)O [D-Cysteine],7.33 (active)
5,N[C@@H](CCC(=O)N[C@@H](CS)C(=O)NCC(=O)O)C(=O)O [Glutathione],5 (active)
6,O=S(=O)(O)CCO [2-Hydroxyethane Sulfonic acid],8 (active)
7,C[C@H](CCC(=O)NCCS(=O)(=O)O)[C@H]1CC[C@H]2[C@@H]3[C@H](O)C[C@@H]4C[C@H](O)CC[C@]4(C)[C@H]3C[C@H](O)[C@]12C [Taurocholic acid],4 (active)

# Reference: the supplement of paper PMC9801561
